This note sets out measurements from PubChem BioAssay.

Broadly, the inhibition is the drop in the measured response relative to a control, in per cent.

The source made the active and inactive calls. No stated cut-off is given here; in the data, active means inhibition above about 30%; inactive means the rest.

This assay in a line: growth suppression of yeast trafficking mutant, preliminary HTS, modulators of trafficking downstream of Golgi apparatus project, 1536-format plate, OD 615 nm (AID 637). The note with it: yeast transport mutant growth, absorbance 615 nm, 18 h; hits give high values.
For the compound `CC1(C)CC(=O)C2=C(C1)N(Cc1ccco1)C(=O)C2(NC(=O)C1CCCCC1)C(F)(F)F` (configuration not stated), the inhibition is 5.56% (inactive).
As for `C=CCn1c(=S)[nH]c2nc3c(cc2c1=O)COC(C)(C)C3`, the figure is 2.86% (inactive); as for `CC(=O)Nc1ccc(S(=O)(=O)N(CC(=O)O)Cc2ccccc2)cc1`, 7.14% (inactive).
In the case of `Cc1cccc2cc(C#N)c(SCCN3CCCCC3)nc12`, the inhibition is -0.18% (inactive).
As for `CSc1nnc(-c2cnccn2)n1C`, the figure is 4.92% (inactive); as for `COc1ccccc1NC1=NC2(CCCC2)N=C(N)N1`, 3.02% (inactive); as for `CC(C)C(c1nnnn1C1CCCC1)N1CCCc2ccccc21` (configuration not stated), -3.65% (inactive).
Then `COc1cc(NC(=O)c2cc(-n3cnnc3)ccc2Cl)cc(OC)c1`, with -1.11% (inactive); and `Cc1ccc(OCc2nnc(SCC(=O)N3CCOCC3)n2C)cc1`, with -6.35% (inactive); and `CCc1nc(C)ccc1OCC(=O)O`, with 2.7% (inactive).
On to `CCCOc1ccc(N2C(=O)CC(NCCCN3CCC(C(N)=O)CC3)C2=O)cc1` (configuration not stated), for which the inhibition is 1.27% (inactive).
As for `CC1CCCCN1CCNS(=O)(=O)c1ccc2c(c1)oc(=O)n2C` (configuration not stated), the figure is -1.11% (inactive); as for `COc1cccc(C(c2nnnn2Cc2ccccc2)N2CCN(C(=O)c3ccco3)CC2)c1OC` (configuration not stated), -6.35% (inactive).
`COc1ccc(S(=O)(=O)N2CCC(C(=O)NCc3ccco3)CC2)cc1`: the inhibition is -3.97% (inactive).
As for `CSC1CCCCC1(O)CSc1nc2c(cc1C#N)CCCC2` (configuration not stated), the figure is -1.9% (inactive).
Then `CCSc1nnc(NC(=O)c2cc(C)oc2C)s1`, with 3.33% (inactive).
Then `COC(=O)c1ccc(CN(c2ccccc2OC)S(=O)(=O)c2cccs2)o1`, with -7.14% (inactive).
